ChEMBL document CHEMBL1201862, “PubChem BioAssay data set” (2004)
Screen size: about 400,000 compounds; about 2,100 (0.53%) were called active. About 14% were inconclusive and are not listed. How the calls were made is not given here. The full list was thinned out, with actives kept by preference.

What follows are compounds tested against Ataxin-2 (Homo sapiens) (UniProt Q99700) (assay: qHTS for Inhibitors of ATXN expression.).
Format: functional

Chain of Ataxin-2 (Homo sapiens) (Q99700 whole entry): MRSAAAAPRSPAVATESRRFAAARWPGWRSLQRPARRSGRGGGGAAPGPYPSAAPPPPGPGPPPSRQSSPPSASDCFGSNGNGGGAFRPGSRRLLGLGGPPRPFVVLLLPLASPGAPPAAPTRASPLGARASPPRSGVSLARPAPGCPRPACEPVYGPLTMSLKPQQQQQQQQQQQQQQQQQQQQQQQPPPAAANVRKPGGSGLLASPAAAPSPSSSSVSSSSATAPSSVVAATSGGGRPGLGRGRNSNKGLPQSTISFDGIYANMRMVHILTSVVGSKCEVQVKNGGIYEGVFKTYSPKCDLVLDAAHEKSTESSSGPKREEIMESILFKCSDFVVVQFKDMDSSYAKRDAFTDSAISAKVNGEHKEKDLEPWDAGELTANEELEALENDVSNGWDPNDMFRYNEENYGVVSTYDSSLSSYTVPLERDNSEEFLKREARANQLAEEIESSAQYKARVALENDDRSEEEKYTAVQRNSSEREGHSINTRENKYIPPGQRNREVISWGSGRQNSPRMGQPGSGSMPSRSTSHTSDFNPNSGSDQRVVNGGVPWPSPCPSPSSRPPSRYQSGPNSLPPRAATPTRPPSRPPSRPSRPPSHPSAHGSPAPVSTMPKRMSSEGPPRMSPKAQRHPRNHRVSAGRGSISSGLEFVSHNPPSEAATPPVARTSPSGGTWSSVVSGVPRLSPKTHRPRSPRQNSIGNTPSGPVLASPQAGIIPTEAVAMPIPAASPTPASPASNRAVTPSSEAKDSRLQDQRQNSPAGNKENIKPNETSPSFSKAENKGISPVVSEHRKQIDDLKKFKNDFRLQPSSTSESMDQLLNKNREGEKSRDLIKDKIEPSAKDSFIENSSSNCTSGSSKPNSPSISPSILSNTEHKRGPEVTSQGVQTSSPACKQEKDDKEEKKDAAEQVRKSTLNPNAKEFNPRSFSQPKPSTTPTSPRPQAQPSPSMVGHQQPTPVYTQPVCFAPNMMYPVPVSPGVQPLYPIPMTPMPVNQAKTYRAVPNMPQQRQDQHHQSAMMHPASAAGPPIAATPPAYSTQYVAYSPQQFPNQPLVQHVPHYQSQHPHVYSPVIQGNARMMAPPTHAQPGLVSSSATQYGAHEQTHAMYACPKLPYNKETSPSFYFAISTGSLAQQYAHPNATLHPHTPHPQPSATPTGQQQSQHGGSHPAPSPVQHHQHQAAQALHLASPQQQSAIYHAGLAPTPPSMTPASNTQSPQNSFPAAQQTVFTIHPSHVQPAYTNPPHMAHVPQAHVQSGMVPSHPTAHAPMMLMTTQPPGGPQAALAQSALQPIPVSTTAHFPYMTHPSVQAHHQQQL

SMILES	Potency
Cc1c(Cl)cccc1N/C(SCC(=O)N1CCCCCC1)=C(/C#N)c1nc2ccccc2s1	25.1 µM (active)
COc1cccc2c1C(=O)C=C(C)C2=O	inactive
CCCc1c(-c2ccc(O)cc2)nn(-c2ccc(O)cc2)c1-c1ccc(O)cc1	25.1 µM (active)
CCOc1ccc(CCN2C(=O)C(=O)N([C@@H](CC(C)C)CN3CCC[C@@H]3CN3C(=O)C(=O)NC[C@@H]3CC(C)C)C[C@@H]2Cc2ccccc2)cc1	12.6 µM (active)
Cc1cc(N2CCOCC2)n2ncc(-c3ccccc3Cl)c2n1	inactive
CCOC(=O)c1cc2c(OC)c(OC)ccc2c2ncc(C#N)c(O)c12	inactive
Cc1cc(C(=O)CCl)c(C)n1CC1COc2ccccc2O1 (configuration not stated)	26.7 µM (active)
Cc1ccc(-c2nc3cc(Br)cnc3nc2-c2ccc(C)cc2)cc1	inactive
Cc1cc(=O)oc2c(CN3CCN(CCO)CC3)c(O)ccc12	inactive
Cc1ccc(C)c(Sc2ccc(S(=O)(=O)Nc3ccc(C(=O)O)cc3)cc2)c1	inactive
CCOc1ccccc1N(CC(=O)NCCSc1ccccn1)S(=O)(=O)c1ccccc1	inactive
Cc1cc(C)c(C(=O)COC(=O)C2CCN(c3ccc(C(F)(F)F)cn3)CC2)c(C)c1	inactive
COC(=O)c1scc(C)c1S(=O)(=O)Nc1ccc(C)cc1	inactive
O=C(CCC(=O)c1cccs1)NC1CCCCCC1	inactive
Cc1c(C)c(C)c(S(=O)(=O)N2CCNCC2)c(C)c1C	inactive
O=C(CN1C(=O)c2cccc3cccc1c23)Nc1ccccc1	inactive
COc1ccc(CN2C(=O)c3cccnc3C2=O)cc1S(=O)(=O)N1CCOc2ccc(C)cc21	inactive
C/C(CC(=O)NCc1ccco1)=N\NC(=O)Cc1ccc(-c2ccccc2)cc1	inactive
CC(C)(C)c1nc2ccccc2c2nnc(SCC(=O)Nc3nc4ccccc4s3)n12	35.5 µM (active)
Cc1ccc(OCCNC(=O)c2ccccc2F)cc1	inactive
COc1cc(/C=C/c2nc3ccccc3s2)cc(OC)c1O	inactive
Cc1ccc(C)c(N(C)S(=O)(=O)c2ccc3[nH]cc(C(=O)NC4CCCC4)c(=O)c3c2)c1	28.2 µM (active)
CC(=O)Nc1ccc(C2=NN(c3ccccc3)C(c3cccs3)C2)cc1 (configuration not stated)	inactive
Cc1ccsc1/C=N/N=C/c1sccc1C	inactive
O=S(=O)(Nc1ccc(-c2cn3cccnc3n2)cc1)c1ccccc1	inactive
CSc1ccccc1C(=O)NCc1nc(-c2cccc(NC(=O)c3ccoc3C)c2)oc1C	25.1 µM (active)

SMILES	Potency
Cc1csc(NC(=O)c2sc3nc(-c4cccs4)ccc3c2N)n1	inactive
O=C(NNc1c2ccccc2nc2ccccc12)c1ccccc1O	35.5 µM (active)
COCCNC(=O)Nc1ccc2nc(-c3ccco3)c(-c3ccco3)nc2c1	inactive
N#Cc1cc2c(=O)n3ccccc3nc2n(-c2ccccc2Cl)c1=O	inactive
Cc1ccc(Cc2cnc(NC(=O)/C(C#N)=C/c3ccc(-c4ccc([N+](=O)[O-])cc4)o3)s2)cc1	22.4 µM (active)
COc1ccc(-c2cc3ccc(O)c(CN4CCCCC4C)c3oc2=O)cc1OC (configuration not stated)	inactive
CCO[C@H]1OC(C(=O)N2CCN(Cc3ccc4c(c3)OCO4)CC2)=C[C@@H](c2ccc(C(F)(F)F)cc2)[C@@H]1CCCO	35.5 µM (active)
NC1=NC(=O)C(Cc2ccc(Br)cc2)S1 (configuration not stated)	inactive
COc1ccc(CNC(=O)CNS(=O)(=O)c2cccs2)cc1	inactive
COc1ccc(NC(S)=Nc2ccc3nsnc3c2)cc1	inactive
Cc1ccc(S(=O)(=O)N2CCCCC2)cc1C(=O)Nc1ccc(S(=O)(=O)Nc2ncccn2)cc1	inactive
CCOC(=O)c1cc2c(=O)n3ccccc3nc2n(Cc2ccco2)/c1=N/C(=O)c1cccc(OC)c1	inactive
CCS(=O)(=O)c1ccc2oc(SCC(=O)NCCc3ccccc3)nc2c1	inactive
Cc1ccc(S(=O)(=O)NCCC(=O)Oc2ccc3ccc(=O)oc3c2)cc1	inactive
CN1CCc2ccc(NC(=O)c3ccc(C(F)(F)F)cc3)cc2C1	inactive
Cc1nc2c(-c3ccc(Cl)cc3)cnn2c2c1CCC2	inactive
COc1cccc(CNC(=O)CCCc2nnc3n(C)c(=O)c4sccc4n23)c1	inactive
C/C(=N\NC(=O)CN1CCN(c2ccc(F)cc2)CC1)c1ccco1	inactive
COCCSc1ccccc1C(=O)N1CCc2ccccc21	inactive
COc1ccc(C(=O)CC2(O)C(=O)N(Cc3cccc(C(F)(F)F)c3)c3ccccc32)cc1 (configuration not stated)	39.8 µM (active)
O=C(c1cccnc1)N1CCN(Cc2ccc3ccccc3c2)CC1	inactive
COc1ccc2c(C#N)c3ccccn3c2c1	inactive
CCN(CC)C(=O)c1cc(-c2ccc3c(c2)OCO3)on1	inactive
CN(Cc1ccc(Cl)cc1)C(=O)CCl	35.5 µM (active)
Nc1cccc2c1C(=O)N(CCOc1ccc(F)cc1)C2=O	inactive
O=S1(=O)C=C(Sc2nnc(-c3ccccc3)o2)c2ccccc21	11.2 µM (active)

SMILES	Potency
CN(c1ccccc1)S(=O)(=O)c1ccc(Cl)c(C(=O)Nc2nn[nH]n2)c1	inactive
Cc1ccc2nc3c(cc(C(=O)NC4CCCC4)c(=N)n3C3CCCCC3)c(=O)n2c1	inactive
Cc1c2c(n3c(nc4ccccc43)c1C#N)N(CCN(C)C)CC2	inactive
O=C(CSC1=NCCN1)NC(c1ccccc1)c1ccccc1	inactive
CCc1cc(=O)oc2cc(O[C@@H]3O[C@H](CO)[C@@H](O)[C@H](O)[C@H]3O)c(Cl)cc12	inactive
COc1ccccc1Cc1c(C2CCCCC2)nc2ccc(Br)cn12	17.8 µM (active)
COC(CN(C)C(=O)c1cn(C)c2ccc(S(=O)(=O)N(C)C3CCCCC3)cc2c1=O)OC	inactive
O=C(Cn1ncc2c1-c1ccccc1OC2)Nc1ccc(Cl)cn1	inactive
Cc1ccc(NC(=O)/C(C#N)=C/c2cn(CC(=O)NCc3ccco3)c3ccccc23)cc1C	inactive
CCN1C(N(C)CCc2c[nH]c3ccccc23)=N[C@@H](c2cccc(C(F)(F)F)c2)C(C(=O)OC)=C1C	31.6 µM (active)
COc1cc(CNCCN2CCOCC2)ccc1OCc1ccc(Cl)cc1Cl	25.1 µM (active)
COC(CNC(=O)c1ccc2c3c(onc13)-c1ccccc1C2=O)OC	22.4 µM (active)
Sc1nnc(-c2cc3c(s2)-c2ccccc2CC3)o1	inactive
CCCC(=O)NC(N=C(S)Nc1ccc(N=Nc2ccccc2)cc1)C(Cl)(Cl)Cl (configuration not stated)	22.4 µM (active)
COc1cccc(CNn2cnnc2)c1O	inactive
CCC(C)n1c(=N)c(C(=O)NC2CCCCC2)cc2c(=O)n3cc(C)ccc3nc21 (configuration not stated)	inactive
CCN(CC)c1cc(C)c2cc(NC(=O)c3ccc(Br)o3)ccc2n1	35.5 µM (active)
O=C(O)c1ccc(NC2=C/C(=N/S(=O)(=O)c3cccs3)c3ccccc3C2=O)cc1	22.4 µM (active)
Cn1c(=O)n(C)c2cc(NC(=O)CCl)ccc21	28.2 µM (active)
CCOc1cc(C2NN=C(c3ccc(C)cc3)S2)ccc1O (configuration not stated)	inactive
CCCn1c(=O)c(C(=O)Nc2ncccc2O)c(O)c2ccccc21	inactive
CN(C)c1ccnc2sc(C(=O)c3ccc(Br)cc3)c(N)c12	inactive
COc1cccc(NC=C2C(=O)CCCC2=O)c1	inactive
O=C(c1ccc(F)cc1)C1CCN(Cc2ccccc2)CC1	inactive
CCN(CC)c1ccc2ccc(=O)oc2c1	inactive
CC1CCCN(Cc2c(O)ccc3c2O/C(=C\c2ccco2)C3=O)C1 (configuration not stated)	inactive

SMILES	Potency
Cn1c(=O)nc2n(Cc3ccccc3)c3ccccc3cc-2c1=O	inactive
CCCn1nc(NC(C)=O)c2cc3cccc(C)c3nc21	inactive
CCOC(=O)C1=C(C)NC(=O)NC1c1ccc(N2CCC(c3ccccc3)=N2)cc1 (configuration not stated)	inactive
Cc1c(CN2CCCC(C(=O)Nc3cccc(-n4cccn4)c3)C2)cnn1C (configuration not stated)	inactive
O=C(Cc1ccccc1)N/N=C/c1cc(Br)cc(Cl)c1O	inactive
COc1ccc2c(Cl)c(C(=O)NN3CCN(C)CC3)sc2c1	inactive
O=C(Cn1cnc2ccccc21)N1CCN(S(=O)(=O)c2ccccc2)CC1	inactive
O=C(CSc1ccc(F)cc1)Nc1ccccc1Br	inactive
COc1ccc(C(=O)Nc2cccc(/C=C/c3nc(O)c4ccccc4n3)c2)cc1	25.1 µM (active)
C#CCOCCOCCOCCNc1nc(N2CCN(C(=O)CCCCCCCCCCNC(=O)[C@H](CCCCN)n3cc(C[C@@H](C)CC)nn3)CC2)nc(N2CCN(C(=O)CCCCCCCCCCNC(=O)[C@H](CCCN=C(N)N)n3cc(C[C@@H](C)CC)nn3)CC2)n1	20 µM (active)
CS(=O)(=O)N(Cc1ccccc1)c1ccc(C(=O)Nc2cccc(Cl)c2)cc1	17.8 µM (active)
COc1ccccc1N1C(=O)CC(N(O)c2ccccc2)C1=O (configuration not stated)	inactive
Cc1ccc2nc(Cn3cc(C(F)(F)F)cc(Cl)c3=O)cc(=O)n2c1	inactive
CCOc1cc(NC(=O)c2cccs2)c(OCC)cc1NC(=O)c1ccccn1	inactive
Cc1ccc(-n2nc(C)c3c(C(=O)OCC(=O)N(C)C4CCS(=O)(=O)C4)cc(-c4ccccc4)nc32)cc1 (configuration not stated)	inactive
CC(=O)N1CCN(S(=O)(=O)c2ccc(F)c(Cl)c2)CC1	inactive
Cc1cccc(N/N=C(\C=O)C(=O)c2ccc(Br)cc2)c1	31.6 µM (active)
N=c1n(CCO)c2ccccc2n1CCOc1ccc(Cl)cc1Cl	25.1 µM (active)
CC(=O)Nc1ccc(NC(=O)COC(=O)c2ccccn2)cc1	inactive
C=CCn1c(S)nnc1-c1oc2nc(-c3ccccc3)cc(-c3ccccc3)c2c1N	inactive
CN(C)c1ccc(C2C3CCCc4ccccc4C3=NN2C)cc1 (configuration not stated)	inactive
c1cnn2c(-c3ccc4c(c3)CCO4)cnc2c1	inactive
Cc1cc(-c2ccccc2)nc2oc(C(=O)NN)c(N)c12	inactive
Cc1cc(=O)n2nc(N3CCCC3C(=O)Nc3ccc(C(C)C)cc3)sc2n1 (configuration not stated)	inactive
